Source: PubChem BioAssay
p97 inhibitor: inhibitors of human p97 ATPase, primary screen, biochemical | Transitional endoplasmic reticulum ATPase (Homo sapiens), P55072 | inhibition, % at 8 µM | 220,000 tested, 0.42% active | AID 1481, 2009 | recombinant p97 ATPase, Kinase-Glo ATP luminescence, 3 h; in the data active = inhibition above about 15%;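 also: 0% = DMSO vehicle and 100% = wells lacking enzyme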
ROMK primary: ROMK potassium channel modulators, primary screen, cell-based, thallium flux, MLSMR library; Tet-inducible ROMK, thallium flux fluorescence; actives lie on both sides; ATP-sensitive inward rectifier potassium channel 1 (Homo sapiens), P48048; B-score at 10 µM; 130,000 tested, 2% active;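 active = signal ratio slope over the read window, or its plate-corrected B-score, at least 3 SD from the plate mean, either direction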;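 also: B-score of the F/F0 ratio slope over 7 to 12 s after thallium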
PTEN del growth: growth suppression of PTEN-null HCT116, primary screen, cell-based, CellTiter-Glo; 140,000 tested, 1.2% active; HCT116 PTEN-null viability, 60 h; stronger effect = lower value; viability, % at 10 µM; AID 827, 2007;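 active = viability at or below a set limit, 4 SD under the median of all tested compounds, cut at about 3.7% in these data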;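 also: PTEN knockout HCT116 line with beta catenin targeted HCT116 as companion control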
HCT116 bCat-KO: primary screen for growth suppressors in beta-catenin knockout HCT116 cells (colon tumor, human); viability, % at 10 µM; 140,000 tested, 1.5% active; HCT116 beta-catenin knockout viability, CellTiter-Glo, 60 h; stronger effect = lower value;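 active = viability at or under a set limit, the compound median less 4 SD, cut at about 6% in these data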;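 also: 0% = Hyamine 1622 control at 20 µM and 100% = untreated cell control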
Lmaj promast: Leishmania major promastigote growth inhibition, primary screen; 200,000 tested, 9% active; Leishmania major promastigotes, resazurin fluorescence viability; AID 1063, 2008; inhibition, % at 10 µM; in the data active = inhibition above about 50%;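 also: promastigotes grown with compound for 44 hours at 28 °C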
Insulin prom inh: inhibitors of insulin promoter-driven GFP, primary screen, imaging, TRM-6 cells (human fetal islet line), eGFP reporter, cell count | 130,000 tested, 0.9% active | reporter expression induced with tamoxifen | inhibition, % at 2 µM | AID 1273, 2008;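 active = inhibition above the mean plus 3 SD, with well images judged a real hit on visual review, cut at about 60% in these data, passing the limit was not always enough; inconclusive = inhibition over the cutoff but images rejected on review; inactive = inhibition not above the cutoff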
ROMK hit retest: ROMK channel modulator hit retest, confirmation, cell-based, thallium flux, duplicate, resupplied hits | shares compounds with ROMK primary | fluorescence ratio; stronger effect = lower value | normalized thallium flux (F/F0 slope) at 10 µM | 3,000 tested, 54% active | AID 1917, 2009;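 active = Flux at 10 µM at least 3 SD below or above vehicle control mean in one or both replicates; inconclusive = no clear call, values can overlap the other calls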
Numbers without * were called inactive; u = inconclusive; x = not tested or not shown. In the library only some 10% were active in any assay of this set; here they are far more common.

SMILES	p97 inhibitor	ROMK primary	PTEN del growth	HCT116 bCat-KO	Lmaj promast	Insulin prom inh	ROMK hit retest
COc1ccc(/C=C/C(=O)c2c(O)cc(C)oc2=O)c(OC)c1	2	x	70	67	1	-60	x
CC(=O)Nc1ccc(NCN2C(=O)[C@@H]3[C@H]4CC[C@H](C4)[C@@H]3C2=O)cc1	5	0.8	96	100	-3	x	x
CCCCCc1ccc(OCCCC[n+]2ccccc2)c(CCCCC)c1	-2	-4.9*	x	x	101*	-38	0.055*
N#Cc1ccccc1NC(=O)Nc1ccc(Cl)cc1	4	x	98	100	1	24	x
CCOC(=O)c1cc2c(ccn2C)n1Cc1ccccc1Cl	2	-0.61	x	x	10	5	x
CCS(=O)(=O)N1CCC(N2CCC(C)CC2)CC1	-4	x	x	x	x	x	x
Cc1[nH]n(-c2ccccc2)c(=O)c1C(C[N+](=O)[O-])c1ccc(Cl)cc1 (centres undefined)	2	-3*	36	17	48	25	0.061*
Cc1c(NC(=S)NNC(=O)CCC(=O)O)c(=O)n(-c2ccccc2)n1C	3	x	x	x	x	x	x
O=C1OC(/C=C/c2ccc(Cl)cc2Cl)=NC/1=C\c1cccs1	2	-2.9*	100	97	-9	x	0.059*
Cc1ccc(OC(=S)Nc2ccc(O)cc2)cc1	6	-5.1*	87	88	29	-328	0.043*
COc1cc(C2C3=C(Nc4ncnn42)c2ccccc2CC3)cc(OC)c1OC (centres undefined)	-2	3.9*	14	16	4	-257	0.087
S=c1[nH]nc(-c2cccc(Cl)c2)n1CCN1CCCCC1	2	0.18	96	100	-5	-83	x
Fc1cccc2sc(N3CCCC3)nc12	-2	0.61	x	x	0	x	x
CN(C)S(=O)(=O)Oc1cccc(C(=O)Nc2ccc(Cl)cc2)c1	-4	x	20	14	2	-40	0.074
COC(=O)CSc1cc(C)nc2ccc(OC)cc12	5	x	91	94	9	-16	x
COC(=O)c1cc(C(=O)c2cc(Cl)ccc2O)coc1=N	3	-0.25	x	x	-5	0	x
CCN1CCc2nc3ccccc3c(C(=O)Nc3ccc(F)cc3)c2C1	-1	-3.3*	x	x	x	x	0.074
CCOC(=O)N1CCC(NC(=O)C(Cc2ccccc2)NC(=O)C2CCCCC2)CC1 (centres undefined)	-2	-0.038	100	105	0	-23	x
Oc1ccc(Nc2nc(NCC3CCCO3)c3ccccc3n2)cc1 (centres undefined)	7	-5.5*	15	8	100*	30	0.055*
COCCN(CC(=O)NC1CCCCC1)C(=O)/C=C/C(=O)c1ccc(OC)cc1O	1	-5*	x	x	1	x	0.053*
Cc1csc(N(C)C(=O)CSc2nnc(COc3cccc4ccccc34)o2)n1	-3	x	44	27	-4	x	x
Cc1cccc(NC(=O)CN2C(=O)N/C(=C/c3cc(C)n(-c4ccncc4)c3C)C2=O)c1	5	0.3	93	85	11	7	x
Cc1cc(C)nc(/N=C(\N)Nc2ccccc2-c2ccccc2)n1	8	-4.8*	x	x	96*	x	0.053*
O=C1Nc2ccccc2OCc2c1cccc2[N+](=O)[O-]	8	3.5*	x	x	4	x	0.1*
O=C(COC(=O)Cc1ccc(Br)cc1)NC1CCCCCC1	-3	0.26	x	x	3	x	x
SMILES	p97 inhibitor	ROMK primary	PTEN del growth	HCT116 bCat-KO	Lmaj promast	Insulin prom inh	ROMK hit retest
CCc1ccc(-n2c(SCC(=O)Nc3ccc(C(=O)O)cc3)nnc2-c2ccncc2)cc1	0	x	x	x	x	x	x
COc1ccc(C(=O)/C=C/c2cn(CC(O)CN3CCN(C)CC3)c3ccccc23)cc1OC (centres undefined)	5	x	x	x	x	x	0.059*
Cc1c(C(=O)NCC2CCCO2)oc2ccc(S(=O)(=O)N3CCCC3)cc12 (centres undefined)	2	0.66	101	96	-8	-46	x
CCc1ccc2[nH]c(=O)c(CN(CCN(CC)CC)C(=S)NCc3ccco3)cc2c1	7	-3.3*	x	x	15	x	0.064*
S=C(Nc1ccc(Oc2ccccc2)cc1)N1CCN(c2ccccn2)CC1	6	2.6*	x	x	0	-65	0.082
COc1ccc(-c2[nH]ncc2/C=N/NC(=O)c2ccc(Br)cc2)c(OC)c1	9	-0.44	91	84	-7	24	x
C#CCOCCOCCOCCNc1nc(N2CCN(C(=O)[C@H](Cc3cc4ccccc4[nH]3)n3cc([C@@H](N)Cc4ccc(O)cc4)nn3)CC2)nc(N2CCN(C(=O)[C@H](Cc3cc4ccccc4[nH]3)n3cc([C@@H](N)CC(C)C)nn3)CC2)n1	x	x	x	x	x	x	0.045*
COc1ccc(C2NCCc3c2[nH]c2ccccc32)cc1CN1CCc2cc(OC)c(OC)cc2C1C (centres undefined)	5	-3.8*	x	x	x	x	0.055*
COc1ccccc1NC(=O)CCSc1nnnn1C	-2	x	96	99	-4	-26	0.074
Cc1nn(-c2ccccc2)c(Cl)c1/C=N/NC(N)=O	5	0.48	x	x	x	x	x
Cc1cc(C)c(C)c(S(=O)(=O)NC2CCN(Cc3ccccc3)CC2)c1C	0	-4*	x	x	59*	x	0.063*
Cc1nn(-c2ccccc2)c(Cl)c1/C=C(\C#N)C(=O)NC(C)C	4	x	59	37	100*	-5	0.038*
Cc1c(C(=O)O)oc2ccc(S(=O)(=O)NCc3ccc4c(c3)OCO4)cc12	6	x	95	91	-3	31	0.075
Cc1cc(Br)cn2ccnc12	7	1.2*	94	96	0	x	0.08
COC(C(=O)Nc1cccc([N+](=O)[O-])c1)c1ccccc1 (centres undefined)	1	1.2	x	x	-3	-24	x
O=C(O)c1cccc(NC(=S)NC(=O)c2ccc(-c3ccc(Cl)cc3)o2)c1	3	2.1*	x	x	-4	-29	0.083
Cc1ccc(S(=O)(=O)/N=C(/c2ccc(F)cc2)N2CCCCC2)cc1	1	x	89	84	6	x	x
COc1ccc(OC)c(N(CC(=O)Nc2ccc3c(c2)OCO3)S(=O)(=O)c2ccccc2)c1	2	-2.8*	49	51	100*	50	0.075
COc1ccccc1C(=O)NCCNC(=O)c1ccco1	5	-0.35	104	98	-3	8	0.076
